Assay results from PubChem BioAssay (EPA / NIEHS).
Values joined by “and” are separate entries in the source; they are usually repeats but may differ in a detail not shown here. Equal entries are not always repeated. Active and inactive are the calls of the source. How the source made its calls: active means hit-call score of the fitted dose curve at least 0.9, where 1 is the maximum; inactive means score below 0.9.

read-out: Monokine induced gamma interferon (MIG), CXCL9 (gene 4283); test: BSK_SAg_MIG: BioMAP Diversity Plus: SAg Assay for Monokine induced gamma interferon (MIG) Biomarker Activity (AID 2283092); details: primary human HUVEC with PBMC; actives raise or lower the signal
In short: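 HUVEC plus human PBMC co-culture, chemicals dosed and MIG (CXCL9) quantified by ELISA at 24 h. Bidirectional curve fitting against DMSO as negative control and baseline, so both gain and loss of signal count as activity.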

SMILES	outcome	AC50
CCOC(=O)C(C)Oc1ccc(Oc2nc3ccc(Cl)cc3o2)cc1 (stereo not given)	inactive	
Cc1nn(C)c(Oc2ccccc2)c1C=NOCc1ccc(C(=O)OC(C)(C)C)cc1		19 µM (active)
O=C(O)c1ccccc1	inactive	
CCCCOC(=O)C(C)Oc1ccc(Oc2ccc(C(F)(F)F)cn2)cc1 (stereo not given)	inactive	
CC1(C)C(C=C(Cl)Cl)C1C(=O)OCc1cccc(Oc2ccccc2)c1 (stereo not given)	inactive	
COc1nc(C)nc(NC(=O)NS(=O)(=O)c2ccccc2OCCCl)n1	inactive	
COC(=O)c1c(Cl)nn(C)c1S(=O)(=O)NC(=O)Nc1nc(OC)cc(OC)n1	inactive	
CSC(=O)c1cccc2nnsc12	inactive	
CCOC(=O)[C@H](C)Oc1ccc(Oc2nc3ccc(Cl)cc3o2)cc1	inactive	
CCCOC(=O)c1ccc(C(=O)OCCC)nc1	inactive	
CCC(O)=C1C(=O)CC(C(=O)O)CC1=O (stereo not given)	inactive	
C#C[C@]1(O)CC[C@H]2[C@@H]3CCC4=CC(=O)CC[C@@H]4[C@H]3CC[C@@]21CC	inactive	
CCCCOC(=O)[C@@H](C)Oc1ccc(Oc2ccc(C(F)(F)F)cn2)cc1	inactive	
CCCN(CCC)c1c([N+](=O)[O-])cc(C(F)(F)F)c(N)c1[N+](=O)[O-]		31.7 µM (active)
CCNc1nc(N)nc(Cl)n1	inactive	
CC(C)CCCCCCc1ccc(O)cc1		9.25 µM (active)
COC(=O)c1ccccc1S(=O)(=O)NC(=O)Nc1nc(OC(F)F)cc(OC(F)F)n1	inactive	
CCCCC(CC)COC(=O)c1ccccc1C(=O)O (stereo not given)	inactive	
N#CSCSc1nc2ccccc2s1		11.6 µM (active) and 9.68 µM (active)
CCN(Cc1c(F)cccc1Cl)c1c([N+](=O)[O-])cc(C(F)(F)F)cc1[N+](=O)[O-]	inactive	
C#CCOC(=O)[C@@H](C)Oc1ccc(Oc2ncc(Cl)cc2F)cc1	inactive	
Oc1ccc(C(c2ccc(O)cc2)C(Cl)(Cl)Cl)cc1		38.9 µM (active)
CN(C)C(=O)Nc1ccc(Cl)c(Cl)c1	inactive	
CC(C)(C)[C@@H](O)[C@@H](Cc1ccc(Cl)cc1)n1cncn1	inactive	
CCCCCCC(C)OC(=O)COc1nc(F)c(Cl)c(N)c1Cl (stereo not given)		38.5 µM (active)
CCOC(=O)NCCOc1ccc(Oc2ccccc2)cc1	inactive	
CC(=O)[C@H]1CC[C@H]2[C@@H]3CCC4=CC(=O)CC[C@]4(C)[C@H]3CC[C@]12C	inactive	
c1ccc2[nH]c(-c3cscn3)nc2c1	inactive	
S=C([S-])NCCNC(=S)[S-].[Mn+2]	inactive	
CCCCCOC(=O)COc1cc(N2C(=O)C3=C(CCCC3)C2=O)c(F)cc1Cl	inactive	
